Data on nine compounds can be found in PubChem BioAssay (NCI).

SMILES strings stand for the structures. The panel holds about 79,000 compounds, 15% with a hit somewhere; the sample as a whole holds those more often. Unmarked numbers belong to inactive results. Activity calls are given as the source filed them. Rule as the data show it: active = growth inhibition above about 70%; inactive = the rest.

Experiment [1] is described as follows: NCI Yeast Anticancer Drug Screen. Data for the rad50 strain (AID 155).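 Also: 0% = growth of vehicle-only cultures of the same strain.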 To be noted: S. cerevisiae rad50 strain growth inhibition, active compounds read high. In outline:
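A DNA repair-deficient yeast mutant serves as the test organism; compound-induced growth inhibition is calculated against vehicle-treated cells.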

Experiment [2] is described as follows: NCI Yeast Anticancer Drug Screen. Data for the mec2-1 strain (AID 157). As to conditions: S. cerevisiae mec2-1 strain, active compounds read high. In outline:
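Test agents were screened against the mec2-1 yeast strain, with defined DNA repair or cell cycle alteration. Growth was scored as inhibition against vehicle-only controls.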

The nature of experiment [3]: NCI Yeast Anticancer Drug Screen. Data for the sgs1 mgt1 strain (AID 161).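 Also: 0% = growth of cultures given vehicle only.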 As to conditions: S. cerevisiae sgs1 mgt1 strain, active compounds read high. In outline: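 Test agents were incubated with a DNA-repair-mutant yeast strain. Growth was then read and compared against vehicle-treated controls.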
Experiment [4] is described as follows: NCI Yeast Anticancer Drug Screen. Data for the cln2 rad14 strain (AID 165).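 Also: 0% = growth equal to vehicle treated cultures.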 To be noted: S. cerevisiae cln2 rad14 strain, active compounds read high. In outline: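 Growth of compound-exposed yeast (cln2 rad14 genotype) measured and expressed as inhibition relative to vehicle.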
Experiment [5] in a line: NCI Yeast Anticancer Drug Screen. Data for the bub3 strain (AID 167). As to conditions: S. cerevisiae bub3 mutant strain, active compounds read high. In outline:
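Inhibition values come from growth of compound-treated mutant yeast normalised to vehicle-treated controls.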

Experiment [6] is described as follows: NCI Yeast Anticancer Drug Screen. Data for the mlh1 rad18 strain (AID 175). To be noted: S. cerevisiae mlh1 rad18 strain growth inhibition, active compounds read high. Summed up:
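In this whole-cell yeast screen, a strain with altered DNA damage repair is challenged with compound, and its growth is measured against matched vehicle-treated controls.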

Where [7] appears, read: at 5.0 µM (retest, dose inferred, filed as 0.5).
The mark [8] stands for this setting: at 50.0 µM (retest, dose inferred, filed as 5.0).

Consider `CNc1ccc2c(c1)Cc1ccccc1-2`, for which the growth inhibition in experiment [1] (setting [7]) was 36%; in experiment [1] (setting [8]), 92% (active); in experiment [1] (at 50.0 µM), 97.3% (active); in experiment [2] (setting [7]), 3%; in experiment [2] (setting [8]), 64%; in experiment [2] (at 50.0 µM), 91.8% (active). Further, the growth inhibition was 56% in experiment [3] (setting [7]); 86% (active) in experiment [3] (setting [8]); 96.9% (active) in experiment [3] (at 50.0 µM); 2% in experiment [4] (setting [7]); 79% (active) in experiment [4] (setting [8]); 92.8% (active) in experiment [4] (at 50.0 µM). Further, the growth inhibition in experiment [5] (setting [7]) is -7%; in experiment [5] (setting [8]), 45%; in experiment [5] (at 50.0 µM), 77.2% (active); in experiment [6] (setting [7]), 26%; in experiment [6] (setting [8]), 92% (active); in experiment [6] (at 50.0 µM), 97.2% (active).
Regarding `O=C1C=CC(=O)N1c1ccccc1[N+](=O)[O-]`, the growth inhibition in experiment [1] (setting [7]) was 98% (active); in experiment [1] (setting [8]), 99% (active); in experiment [1] (at 50.0 µM) it was 99.5% (active); in experiment [2] (setting [7]), 99% (active); in experiment [2] (setting [8]) it was 100% (active); in experiment [2] (at 50.0 µM), 99.5% (active). Moreover, the growth inhibition in experiment [3] (setting [7]) is 98% (active); in experiment [3] (setting [8]), 99% (active); in experiment [3] (at 50.0 µM), 99.4% (active); in experiment [4] (setting [7]), 90% (active); in experiment [4] (setting [8]) it was 99% (active); in experiment [4] (at 50.0 µM), 99.6% (active). For the same compound, the growth inhibition was 97% (active) in experiment [5] (setting [7]); 100% (active) in experiment [5] (setting [8]); 99.5% (active) in experiment [5] (at 50.0 µM); 98% (active) in experiment [6] (setting [7]); 100% (active) in experiment [6] (setting [8]); 99.5% (active) in experiment [6] (at 50.0 µM).
Take `c1ccc2c(c1)CCN2CCc1c[nH]c2ccccc12`: the growth inhibition was 0% in experiment [1] (setting [7]); 12% in experiment [1] (setting [8]); 89.6% (active) in experiment [1] (at 50.0 µM); -5% in experiment [2] (setting [7]); -12% in experiment [2] (setting [8]); 91.8% (active) in experiment [2] (at 50.0 µM). Moreover, the growth inhibition in experiment [3] (setting [7]) was -10%; in experiment [3] (setting [8]), 3%; in experiment [3] (at 50.0 µM) it was 89.8% (active); in experiment [4] (setting [7]) it was 23%; in experiment [4] (setting [8]), 31%; in experiment [4] (at 50.0 µM), 89.8% (active). The growth inhibition is -26% in experiment [5] (setting [7]); 43% in experiment [5] (setting [8]); 89.3% (active) in experiment [5] (at 50.0 µM); -14% in experiment [6] (setting [7]); 21% in experiment [6] (setting [8]); 88.5% (active) in experiment [6] (at 50.0 µM).
Consider `CC(=O)OC1C(OC(C)=O)C2C(C)CC3OC(=O)C(C)C3CC2(C)C1OC(C)=O` (configuration not stated), for which the growth inhibition was -7% in experiment [1] (setting [7]); 71% (active) in experiment [1] (setting [8]); 78.2% (active) in experiment [1] (at 50.0 µM); 2% in experiment [2] (setting [7]); 82% (active) in experiment [2] (setting [8]); 77.2% (active) in experiment [2] (at 50.0 µM). Also, the growth inhibition in experiment [3] (setting [7]) is -6%; in experiment [3] (setting [8]) it was 69%; in experiment [3] (at 50.0 µM), 73.6% (active); in experiment [4] (setting [7]), 34%; in experiment [4] (setting [8]) it was 46%; in experiment [4] (at 50.0 µM), 32.4%. For the same compound, the growth inhibition in experiment [5] (setting [7]) is 9%; in experiment [5] (setting [8]) it was 80% (active); in experiment [5] (at 50.0 µM), 67%; in experiment [6] (setting [7]), -18%; in experiment [6] (setting [8]), 81% (active); in experiment [6] (at 50.0 µM), 72.7% (active).
Take `CN(C)C1CCC2C3CC=C4CC(OC=O)CCC4(C)C3CCC21C` (configuration not stated): the growth inhibition is -1% in experiment [1] (setting [7]); 48% in experiment [1] (setting [8]); 71.2% (active) in experiment [1] (at 50.0 µM); 2% in experiment [2] (setting [7]); 42% in experiment [2] (setting [8]); 17.3% in experiment [2] (at 50.0 µM). The growth inhibition is 2% in experiment [3] (setting [7]); 60% in experiment [3] (setting [8]); 65.5% in experiment [3] (at 50.0 µM); 17% in experiment [4] (setting [7]); 83% (active) in experiment [4] (setting [8]); 76.4% (active) in experiment [4] (at 50.0 µM). In addition, the growth inhibition is 0% in experiment [5] (setting [7]); 86% (active) in experiment [5] (setting [8]); 48.8% in experiment [5] (at 50.0 µM); -11% in experiment [6] (setting [7]); 52% in experiment [6] (setting [8]); 45.7% in experiment [6] (at 50.0 µM).
Take `CCCCCCCCCCOC1C(C(O)CNCCCN(C)C)OC2OC3(CCCCC3)OC21` (configuration not stated): the growth inhibition in experiment [1] (setting [7]) was 1%; in experiment [1] (setting [8]) it was 97% (active); in experiment [1] (at 50.0 µM), 91.9% (active); in experiment [2] (setting [7]), -27%; in experiment [2] (setting [8]) it was 98% (active); in experiment [2] (at 50.0 µM), 93.2% (active). For the same compound, the growth inhibition in experiment [3] (setting [7]) is 7%; in experiment [3] (setting [8]), 98% (active); in experiment [3] (at 50.0 µM), 91% (active); in experiment [4] (setting [7]) it was 21%; in experiment [4] (setting [8]), 97% (active); in experiment [4] (at 50.0 µM) it was 90.3% (active). The growth inhibition is -24% in experiment [5] (setting [7]); 98% (active) in experiment [5] (setting [8]); 89% (active) in experiment [5] (at 50.0 µM); 5% in experiment [6] (setting [7]); 97% (active) in experiment [6] (setting [8]); 90.2% (active) in experiment [6] (at 50.0 µM).
With `N#Cc1cc2c(cc1Cl)Sc1nccn1S2(=O)=O`, the growth inhibition is 5% in experiment [1] (setting [7]); 36% in experiment [1] (setting [8]); 28.4% in experiment [1] (at 50.0 µM); 6% in experiment [2] (setting [7]); 52% in experiment [2] (setting [8]); 34.7% in experiment [2] (at 50.0 µM). Moreover, the growth inhibition in experiment [3] (setting [7]) is 19%; in experiment [3] (setting [8]) it was 63%; in experiment [3] (at 50.0 µM), 43.7%; in experiment [4] (setting [7]), -1%; in experiment [4] (setting [8]), 17%; in experiment [4] (at 50.0 µM), 39.2%. The growth inhibition in experiment [5] (setting [7]) was 10%; in experiment [5] (setting [8]), 90% (active); in experiment [5] (at 50.0 µM), 76.7% (active); in experiment [6] (setting [7]), 2%; in experiment [6] (setting [8]) it was 62%; in experiment [6] (at 50.0 µM), 64%.
As to `C/C(=N\NC(=S)N1CCCC1)c1cnccn1`, the growth inhibition in experiment [1] (setting [7]) is 61%; in experiment [1] (setting [8]), 98% (active); in experiment [1] (at 50.0 µM), 98.8% (active); in experiment [2] (setting [7]) it was 56%; in experiment [2] (setting [8]), 99% (active); in experiment [2] (at 50.0 µM), 99% (active). Besides, the growth inhibition in experiment [3] (setting [7]) was 77% (active); in experiment [3] (setting [8]), 98% (active); in experiment [3] (at 50.0 µM) it was 99.3% (active); in experiment [4] (setting [7]) it was 74% (active); in experiment [4] (setting [8]), 98% (active); in experiment [4] (at 50.0 µM) it was 97.7% (active). Moreover, the growth inhibition in experiment [5] (setting [7]) was 33%; in experiment [5] (setting [8]) it was 97% (active); in experiment [5] (at 50.0 µM), 99% (active); in experiment [6] (setting [7]), 80% (active); in experiment [6] (setting [8]), 98% (active); in experiment [6] (at 50.0 µM), 99.1% (active).
Take `Cc1ccc(-c2c(N)[n+]([O-])c3ccccc3[n+]2[O-])cc1`: the growth inhibition was 34% in experiment [1] (setting [7]); 95% (active) in experiment [1] (setting [8]); 99.3% (active) in experiment [1] (at 50.0 µM); 32% in experiment [2] (setting [7]); 99% (active) in experiment [2] (setting [8]); 99.3% (active) in experiment [2] (at 50.0 µM). In addition, the growth inhibition in experiment [3] (setting [7]) was 47%; in experiment [3] (setting [8]) it was 100% (active); in experiment [3] (at 50.0 µM), 99.2% (active); in experiment [4] (setting [7]) it was 46%; in experiment [4] (setting [8]), 98% (active); in experiment [4] (at 50.0 µM), 98.3% (active). For the same compound, the growth inhibition in experiment [5] (setting [7]) was 54%; in experiment [5] (setting [8]), 99% (active); in experiment [5] (at 50.0 µM), 99.2% (active); in experiment [6] (setting [7]), 81% (active); in experiment [6] (setting [8]) it was 99% (active); in experiment [6] (at 50.0 µM), 99% (active).
